KKLEB cytotox = counter-screen for CF NF-kB inhibitors: cytotoxicity. KKLEB CF airway cells viability, ATPlite luminescence, overnight; active compounds read low; cells stimulated with P. aeruginosa culture filtrate. actives 0.36% (n = 360,000). activity change (cytotoxicity), % at 5 µM;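 active = corrected activity change at or below -50% at 5 µM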
HIF-2a block = blocks HIF-2a reporter activity. 786-0 RCC cells HIF-2a reporter, luciferase luminescence, overnight. actives 0.72% (n = 360,000). inhibition, % at 18.8 µM. AID 624352;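 active = inhibition of the luminescence signal of 40% or more relative to plate controls, in a single-dose primary screen at 18.75 µM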
CF NFkB inh = cystic fibrosis NF-kB activation inhibition; KKLEB NF-kB-GFP reporter, PAF-induced, GFP fluorescence overnight; inhibition, % at 5 µM; actives 0.86% (n = 360,000);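 active = at least 50% inhibition at 5 µM, scaled per plate between neutral and stimulator controls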;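 also: PAF is a Pseudomonas aeruginosa culture filtrate used as stimulus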
TRPM1 prom inh = MITF TRPM1 promoter inhibition in SK-MEL-5 cells | SK-MEL-5 TRPM1 promoter luciferase, 24 h | inhibition, % at 12.5 µM | actives 0.83% (n = 330,000) | AID 488899;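 active = mean inhibition across replicates of 60% or more, whatever share of single replicates reaches that level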
Peg3 prom inh-1 = Peg3 promoter activity inhibition; AID 588405; inhibition, % at 20 µM; HeLa PEG-Prom luciferase reporter, luminescence, overnight; actives 1.7% (n = 360,000);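 active = inhibition of at least 50% at 20 µM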
ABHD5-PLIN5 inh = blocks binding of human ABHD5 to perilipin-5 | Split G. princeps luciferase complementation, luminescence, 4 h | inhibition, % at 4 µM | actives 0.78% (n = 360,000);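 active = inhibition above the mean inhibition across every tested compound plus 3 SD, cut at about 22% in these data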
Target sequence (Q00G26 whole entry, looked up): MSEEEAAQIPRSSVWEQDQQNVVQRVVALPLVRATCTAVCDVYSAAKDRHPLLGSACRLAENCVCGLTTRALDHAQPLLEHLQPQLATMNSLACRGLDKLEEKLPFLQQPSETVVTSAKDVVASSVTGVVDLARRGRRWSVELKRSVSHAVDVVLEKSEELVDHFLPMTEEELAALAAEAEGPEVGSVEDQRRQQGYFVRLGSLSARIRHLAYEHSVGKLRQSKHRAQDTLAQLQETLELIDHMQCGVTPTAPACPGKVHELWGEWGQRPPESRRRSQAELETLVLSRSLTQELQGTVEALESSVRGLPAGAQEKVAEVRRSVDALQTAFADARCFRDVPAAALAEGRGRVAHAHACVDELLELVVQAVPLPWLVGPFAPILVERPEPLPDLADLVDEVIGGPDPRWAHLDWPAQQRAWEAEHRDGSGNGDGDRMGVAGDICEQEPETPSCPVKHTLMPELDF
Target sequence (Q8WTS1 whole entry, looked up): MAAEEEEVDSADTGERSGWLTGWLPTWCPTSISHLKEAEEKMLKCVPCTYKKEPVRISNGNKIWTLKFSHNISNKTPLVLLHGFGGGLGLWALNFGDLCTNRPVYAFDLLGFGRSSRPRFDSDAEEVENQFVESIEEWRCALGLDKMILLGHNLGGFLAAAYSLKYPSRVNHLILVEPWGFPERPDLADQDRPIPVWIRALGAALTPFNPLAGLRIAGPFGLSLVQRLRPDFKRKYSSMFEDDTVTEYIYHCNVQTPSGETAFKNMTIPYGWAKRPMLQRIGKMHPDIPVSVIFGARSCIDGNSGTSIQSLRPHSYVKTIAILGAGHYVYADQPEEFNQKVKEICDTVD
Peg3 prom inh-2 = confirmation of Peg3 promoter inhibitors | inhibition, % at 20 µM | HeLa PEG-Prom luciferase reporter, luminescence, overnight | actives 84% (n = 1,300) | AID 602417 | shares compounds with Peg3 prom inh-1;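 active = at 20 µM dose, 40% or more inhibition averaged across four replicates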
Each line names hits and unclear results; the compound was inactive in the other large screens (follow-up assays come after a bar, where shown). Sampled rows, rich in hits. Any-hit rate of the full collection: about 3.1%.

CCOC(=O)/C(=C\c1ccccc1)C(=O)CCN1CCOCC1	TRPM1 prom inh 84, Peg3 prom inh-1 97 | Peg3 prom inh-2 86
CN(c1nc2nonc2nc1NC1CC1)C1CCOC1 (stereo not given)	none
Cc1cc(C)c(C)c(S(=O)(=O)N2CCN(C(=O)c3cc(=O)[nH]c4ccccc34)CC2)c1C	Peg3 prom inh-1 59 | Peg3 prom inh-2 58
CCc1ccc(NC(=O)C(C)n2nc(C)c([N+](=O)[O-])c2C)cc1 (stereo not given)	none
CN1C(=O)C2(NC(=O)c3ccccc3N2C)c2ccccc21 (stereo not given)	none
CCOC(=O)c1oc2ccccc2c1COC(=O)CNC(=O)c1ccc(C)cc1	none
CCOc1ccc2nc(NC(=O)c3cccc(-c4cc5ccccc5oc4=O)c3)sc2c1	KKLEB cytotox -58, CF NFkB inh 50, Peg3 prom inh-1 89 | Peg3 prom inh-2 inactive
Cc1ccccc1CNC(=O)C1CCCN(c2nnc(C)c3c(C)n(-c4ccccc4)nc23)C1 (stereo not given)	TRPM1 prom inh 82, Peg3 prom inh-1 63 | Peg3 prom inh-2 81
COc1ccc(-c2cc(C(=O)OCC(=O)NC(C)C)c3ccccc3n2)cc1	none
Cc1cccc(N(C(=O)CNC(=O)c2ccco2)C(C(=O)NC2CCCCC2)c2cccnc2)c1 (stereo not given)	none
COc1ccc(-c2nc3c(c(SCC(=O)N4CCOCC4)n2)Cc2c(CO)cnc(C)c2O3)cc1	Peg3 prom inh-1 54 | Peg3 prom inh-2 40
CCN(CC)CCC(c1ccc(N(C)C)cc1)c1c(OC)cc(OC)c2c(-c3ccccc3)cc(=O)oc12 (stereo not given)	Peg3 prom inh-1 84 | Peg3 prom inh-2 inactive
O=C(Nc1ccc(Cl)c([N+](=O)[O-])c1)c1ccco1	none
O=C(c1ccco1)N(CCC(c1ccccc1)c1ccco1)Cc1ccc(F)cc1 (stereo not given)	none
COc1ccc(N(CCCN2C(=O)c3cccc4cccc(c34)C2=O)C(=O)c2cccs2)cc1	Peg3 prom inh-1 52.5 | Peg3 prom inh-2 42.3
O=C(c1ccccc1)N1CCN(c2ccc([N+](=O)[O-])c(NCc3cccnc3)c2)CC1	none
O=C1OC(Nc2nc3ccccc3s2)c2ccccc21 (stereo not given)	none
CN(CCOc1ccc(Cl)cc1)C(=O)c1cc(-c2ccco2)nc2ccccc12	Peg3 prom inh-1 64 | Peg3 prom inh-2 79
CCN(CC)S(=O)(=O)c1cccc(C(=O)N/N=C(\C)c2ccc(O)cc2O)c1	TRPM1 prom inh 71, Peg3 prom inh-1 52 | Peg3 prom inh-2 65
Nc1c(Cl)cnn(-c2ccccc2)c1=O	none (no result: TRPM1 prom inh)
O=S(=O)(Nc1nc2ccccc2nc1Cl)c1cccc(C(F)(F)F)c1	none
CCOc1ccccc1NC(=O)c1oc2ccccc2c1NC(=O)C1CCCO1 (stereo not given)	Peg3 prom inh-1 74 | Peg3 prom inh-2 inactive
O=S(=O)(c1cccs1)N1CCN(c2ccnc3cc(Cl)ccc23)CC1	Peg3 prom inh-1 51 | Peg3 prom inh-2 69
C=C1CC(Cn2cc(Br)c(=O)[nH]c2=O)(c2ccc(-c3ccccc3)cc2)OC1=O (stereo not given)	HIF-2a block 94, CF NFkB inh 87, TRPM1 prom inh 109, Peg3 prom inh-1 100, ABHD5-PLIN5 inh 54 | Peg3 prom inh-2 98
Cc1nc(N2CCN(S(=O)(=O)c3ccccc3C#N)CC2)c2c(-c3ccccc3)csc2n1	Peg3 prom inh-1 54 | Peg3 prom inh-2 62
N#C/C(=C\c1ccc(OCc2ccc(C(=O)O)cc2)cc1)C(=O)N1CCOCC1	TRPM1 prom inh 85, Peg3 prom inh-1 71 | Peg3 prom inh-2 76
C/C(=N\NC(=O)C(O)(c1ccccc1)c1ccccc1)c1ccc(NC(=O)CCCC(=O)O)cc1	none
CCN(CC)C(=O)c1c(-c2ccccc2)oc2ccc(O)cc12	none
COc1ccc(Nc2nc(N)c(C(=O)c3ccc(F)cc3)s2)cc1	none
COc1ccccc1N1CCN(C(=O)c2oc3ccc(F)cc3c2C)CC1	none
C[C@@]12C(=O)Nc3cc(Cl)ccc3C(=O)N1[C@H]1c3cc(Cl)ccc3OC[C@@H]1[C@@H]2c1ccccc1	Peg3 prom inh-1 56 | Peg3 prom inh-2 57
CCc1cccc(CC)c1NC(=S)NCCc1c(C)[nH]c2ccc(C)cc12	Peg3 prom inh-1 69 | Peg3 prom inh-2 85
CN(C)CCNc1ccc(CO)c2oc3ccc(O)cc3c(=O)c12	HIF-2a block 41, Peg3 prom inh-1 97 | Peg3 prom inh-2 90
c1cncc(-c2nc(NCC3COc4ccccc4O3)c3ccccc3n2)c1 (stereo not given)	Peg3 prom inh-1 58 | Peg3 prom inh-2 68
CCOc1ccccc1OCCCC(=O)Nc1nc2ccccc2[nH]1	none
O=C(c1ccc2c(c1)OCCO2)N1CCCCC1	none
CC(C)NC(=O)c1c(CSc2ccccc2)noc1C(=O)NCc1ccccc1	none
O=C(NCc1cccnc1)c1csc([C@@H]2C[C@H](O)[C@@H](CO)O2)n1	none (no result: TRPM1 prom inh)
CCCNC(=O)C1(C)CCCN(Cc2ccc(Cl)cc2)C1 (stereo not given)	none (no result: TRPM1 prom inh)
C[C@H]1COC(=O)[C@H](Cc2ccc(F)cc2)CC/C=C/C[C@@H](CC(=O)N[C@@H](CO)Cc2ccccc2)C(=O)N1	none
O=C(NC(c1ccc(F)cc1)c1ccc2ccccc2n1)C1CCN(Cc2cccc(C(F)(F)F)c2)CC1 (stereo not given)	Peg3 prom inh-1 78 (no result: TRPM1 prom inh) | Peg3 prom inh-2 85
O=C(c1ccc(Cl)cc1)N1CCN(c2ccc([N+](=O)[O-])c(NCc3cccnc3)c2)CC1	Peg3 prom inh-1 55 | Peg3 prom inh-2 49
Cc1nc(NC(=O)/C=C/c2ccccc2)sc1C(=O)Nc1ccc(Cl)cc1	Peg3 prom inh-1 53 | Peg3 prom inh-2 inactive
O=C(OCc1cn([C@@H]2CN(C(=O)c3cccs3)[C@@H](c3ccccc3)C[C@H]2O)nn1)c1ccccc1	none (no result: TRPM1 prom inh)
COc1cccc(CN2CCN(c3nc4nonc4nc3N3CCCCC3)CC2=O)c1	none
O=C(N/N=C(\c1ccccc1)c1ccccn1)c1cccc([N+](=O)[O-])c1	TRPM1 prom inh 83, Peg3 prom inh-1 51 | Peg3 prom inh-2 62
COc1ccc(-c2oc3ccc(-c4cc(OC)c(OC)c(OC)c4)cc3c2C#Cc2ccsc2)cc1	none
CN(C)c1ccc(/C=C2\SC(=O)N(CCc3nnc(N)s3)C2=O)cc1	HIF-2a block 58, TRPM1 prom inh 83, Peg3 prom inh-1 72 | Peg3 prom inh-2 54
